Here are results for 36 molecules from PubChem BioAssay.

One may read the AC50 as the concentration at which the activity in the assay is half-maximal.

Molecules are shown by their SMILES. Records with an inconclusive call do not appear. Calls of active or inactive are those of the source. The limit is not given here; nearly all actives have AC50 up to about 26 µM.

A short description of one test: viability loss in pontine glioma line – cell-based, SU-DIPG-XXV, MIPE5.0, CellTiter-Glo, qHTS, dose response (AID 1347065).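 Also: cells exposed to compound for 48 hours before ATP readout.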 Conditions: CellTiter-Glo ATP luminescence. In general terms: In ATP-based viability assays light output follows the ATP content of the culture.
`CNc1nc(C)nc(N[C@H]2CCC[C@@H](C(=O)NCc3ccc(C#N)cc3C(F)(F)F)C2)n1`: the call was inactive. Consider `CCOc1cc(C(=O)N2CCC(N3CCN(C)CC3)CC2)ccc1Nc1ncc2c(n1)N(C1CCCC1)c1ccccc1C(=O)N2C`, for which the AC50 is 20.9 µM (active). In the case of `COCCNc1cc(NC(=O)N2CCCc3cc(CN4CCN(C)CC4=O)c(C=O)nc32)ncc1C#N`, the call was inactive. Same read-out and setting: as for `CCC(CC)CC1(C(=O)Nc2ccccc2SC(=O)C(C)C)CCCCC1`, the entry is “inactive”.

Turning to `CCO[C@@H]1OC(=O)C[C@@H]1NC(=O)[C@@H]1CCCN2C(=O)CC[C@H](NC(=O)c3nccc4ccccc34)C(=O)N12`, the result was inactive. Take `FC(F)(F)c1ccc(CNc2ccc(Cc3c[nH]c4ncccc34)cn2)cc1`: the half-maximal activity concentration (AC50) is 20.9 µM (active). Consider `CN[C@@H](C)C(=O)N[C@H](C(=O)N1CCC[C@H]1c1nc(C(=O)c2ccc(F)cc2)cs1)C1CCCCC1`, for which the outcome was inactive. On the same count and under the same terms, the entry for `CN1CCN(C(=O)[C@H]2[C@@H](C(=O)O)[C@H]3CC[C@@H]2O3)CC1` is “inactive”; for `N[C@@H](CCC(=O)O)C(=O)N[C@@H](Cc1c[nH]c2ccccc12)C(=O)O` it is “inactive”. For the molecule `COCCNCc1ccc(-c2cc3nccc(Oc4ccc(NC(=S)NC(=O)Cc5ccc(F)cc5)cc4F)c3s2)nc1`, the AC50 was 4.17 µM (active). On the same count and under the same terms, as for `CCCS(=O)(=O)c1nc(NC2CC2)cc(-c2ccc3c(ccn3C3CC(C)(C)NC(C)(C)C3)c2)n1`, the figure is 2.78 µM (active).

In the case of `CC[C@@H](Oc1cccc(CN(CCCOc2ccc(OC)cc2)c2nc3ccccc3o2)c1)C(=O)O`, the molecule was classed as inactive.

As to `C=CC(=O)N1CCC[C@H](n2c(=O)n(-c3ccc(Oc4ccccc4)cc3)c3c(N)ncnc32)C1`, the AC50 was 7.42 µM (active). On the same count and under the same terms, the figure for `O=C(Nc1cccc(Cl)c1)Nc1ncc(CCNc2ncnc3ccsc23)s1` is 0.525 µM (active). Still for that read-out and setting: the figure for `Cc1ccc(-c2nn(C(C)(C)CNC(=O)c3ccncc3)c3ncnc(N)c23)cc1` is 13.2 µM (active).

Take `N=C(N)c1ccc2nc(-c3cc(CC(=O)N[C@@H](CC(=O)O)C(=O)O)cc(-c4cc(S(N)(=O)=O)ccc4O)c3O)[nH]c2c1`: the outcome was inactive.

A short description of a further test: JHH-DIPG-1 glioma cell viability, MIPE5.0 library, CellTiter-Glo luminescence, qHTS (AID 1347067).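 Also: cells exposed to compound for 48 hours before readout.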 Conditions: JHH-DIPG-1 glioma viability, CellTiter-Glo ATP luminescence.
On to `CN1CCN(C2CCC(n3cc(-c4ccc(Oc5ccccc5)cc4)c4c(N)ncnc43)CC2)CC1` (stereo unspecified), for which the AC50 was 7.42 µM (active).

With `C=CC(=O)Nc1cccc(Nc2nc(Nc3ccc(Oc4ccnc(C(=O)NC)c4)cc3)ncc2F)c1`, the AC50 was 14.8 µM (active).

Take `COc1cc2c(cc1OC)CN(CCc1ccc(-n3nnc(-c4cc(OC)c(OC)cc4NC(=O)c4cc(=O)c5ccccc5o4)n3)cc1)CC2`: the result was inactive. The same measure, in the same setting: the entry for `COc1ccc(C(=O)N2CCN(C(=O)/C=C/c3ccc(Br)cc3)CC2)cc1` is “inactive”.

Take `C=CC(=O)Nc1cccc(C)c1Nc1ncc2cc(-c3c(Cl)c(OC)cc(OC)c3Cl)ccc2n1`: the AC50 was 13.2 µM (active).

In the case of `Cc1cnc(NC(=O)c2cc(Oc3cnc(C(=O)N(C)C)nc3)c3cc(C)oc3c2)cn1`, the molecule was called inactive.

As for `CC(C)(CO)n1cc(C(=O)c2cncc(NC(=O)Cc3ccc(Cl)cn3)c2)c2cnc(N)nc21`, the outcome was inactive. On the same count and under the same terms, the entry for `CCCNC(=O)c1cn2ncnc(Nc3cc(C(=O)NC4CC4)ccc3C)c2c1C` is “inactive”.

Regarding `CC(C)[C@](O)(c1ccc2cc(OC(F)F)c(OC(F)F)cc2c1)c1cn[nH]n1`, the molecule was classed as inactive.

Regarding `Cn1cc(-c2c[nH]c3ncnc(N4CCOCC4)c23)cn1`, the result was inactive.

For `C[C@@H](OC[C@@]1(c2ccccc2)CC[C@]2(CCC(=O)N2)CN1)c1cc(C(F)(F)F)cc(C(F)(F)F)c1`, the AC50 is 14.8 µM (active). As to `C[C@]1(C(=O)N(CCCC(=O)O)Cc2cccc(Cl)c2)CCN1C(=O)c1csc2ccccc12`, the molecule was classed as inactive. On to `COC1CCC(N2C(=O)CNc3ncc(-c4ccc(C(C)(C)O)nc4)nc32)CC1` (stereo unspecified), for which the AC50 is 16.6 µM (active). Turning to `COc1cc(-c2cn(C)c(=O)c3cnccc23)c(OC)cc1CN(C)C`, the outcome was inactive.

For `CC(C)C[C@@H]1NC(=O)[C@@H](C(C)C)NC(=O)[C@@H]2CCCN2C(=O)[C@@H](CC(=O)O)NC(=O)[C@@H](Cc2c[nH]c3ccccc23)NC1=O`, the outcome was inactive. On the same count and under the same terms, as for `O=C([O-])C[O-].[Pt+2]`, the entry is “inactive”; as for `Cc1cc(Nc2cc(N)ncn2)c(=O)n2c1C(=O)NC21CCCCC1`, “inactive”; as for `COc1cc2c(NC3CCN(C)CC3)nc(N3CCCN(C)CC3)nc2cc1OCCCN(C)C`, “inactive”. Consider `CCc1ccc2nc(Nc3cc(Cc4ccccc4)nc(NC4CCC(O)CC4)n3)sc2c1` (stereo unspecified), for which the AC50 is 20.9 µM (active). The same measure, in the same setting: the figure for `C[C@H]1CNC(=O)c2cnn3ccc(nc23)N[C@H](C)c2cc(F)ccc2O1` is 1.48 µM (active).
